Data reported in the supplement of paper PMC13380429.

What follows are compounds tested on Vero E6 infected with SARS-CoV-2 (assay: SARS-CoV-2 infection rate relative to infected DMSO; higher = more infection, active = 60 or less). Conditions: 24 h.
For CCn1cc(C(=O)O)c(=O)c2cc(F)c(N3CCNCC3)cc21 [norfloxacin] (10 µM), the SARS-CoV-2 infection rate was 86% (inactive).
In the case of C[C@@H](O)[C@H]1C(=O)N2C(C(=O)[O-])=C(SC3Cn4cnc[n+]4C3)[C@H](C)[C@H]12 (some centres not stated) [biapenem] (10 µM), the SARS-CoV-2 infection rate is reported as 99.5% (inactive).
With Clc1cc(Cl)c(OCC#CI)cc1Cl [haloprogin] (10 µM) the SARS-CoV-2 infection rate was 32% (active).
In the case of CN1C(=O)CCS(=O)(=O)C1c1ccc(Cl)cc1 (configuration not stated) [chlormezanone] (10 µM), the SARS-CoV-2 infection rate is reported as 117% (inactive).
CCN1CCCC1CNC(=O)c1cc(S(N)(=O)=O)ccc1OC (configuration not stated) [sulpiride] (10 µM) was tested, and the SARS-CoV-2 infection rate was 105% (inactive).
In the case of CC(=O)Nc1c(I)c(C(=O)O)c(I)c(N(C)C(C)=O)c1I [metrizoic-acid] (10 µM), the SARS-CoV-2 infection rate is reported as 108% (inactive).
CCN(CC)c1ccc(/C=N/NC(=O)c2ccc(O)cc2)cc1 (10 µM) was tested, and the SARS-CoV-2 infection rate was 107% (inactive).
For CC1(C)CCC[C@]2(C)[C@H]3CC(=O)O[C@]3(C)CC[C@@H]12 [Sclareolide (Norambreinolide)] (10 µM), the SARS-CoV-2 infection rate was 106% (inactive).
With O=C(NCCNCC(O)COc1ccc(O)cc1)N1CCOCC1 (configuration not stated) [xamoterol] (10 µM) the SARS-CoV-2 infection rate was 110% (inactive).
COc1ccc(C(=O)c2ccccc2O)c(O)c1 [dioxybenzone] (0.833333 µM) was tested, and the SARS-CoV-2 infection rate was 88% (inactive).
With O=C(N[C@H]1CN2CCC1CC2)c1cc2cccc(Cl)c2s1 (10 µM) the SARS-CoV-2 infection rate was 86.5% (inactive).
For CCOC(=O)NNc1nncc2ccccc12 [todralazine] (10 µM), the SARS-CoV-2 infection rate was 106% (inactive).
COc1ccc(S(=O)(=O)Nc2cccnc2Nc2ccc(O)cc2)cc1 (10 µM) was tested, and the SARS-CoV-2 infection rate was 106% (inactive).
In the case of N#Cc1ccc(-c2csc(NN=C3CCCC3)n2)cc1 [remodelin] (10 µM), the SARS-CoV-2 infection rate is reported as 100% (inactive).
In the case of O=c1oc2cc(O)ccc2s1 [tioxolone] (10 µM), the SARS-CoV-2 infection rate is reported as 104% (inactive).
In the case of CC(=O)Nc1ccc(OCC(O)CNC(C)C)cc1 (configuration not stated) [practolol] (10 µM), the SARS-CoV-2 infection rate is reported as 106% (inactive).
CC(C)(C#N)c1cc(Cn2cncn2)cc(C(C)(C)C#N)c1 [anastrozole] (10 µM) was tested, and the SARS-CoV-2 infection rate was 109% (inactive).
For OC(CNCC(O)C1CCc2cc(F)ccc2O1)C1CCc2cc(F)ccc2O1 (configuration not stated) [nebivolol] (10 µM), the SARS-CoV-2 infection rate was 108% (inactive).
In the case of CC[C@H](CC#N)OC(=O)N[C@@H](C)c1cccc(NC(=O)Nc2ccc(-c3cnco3)c(OC)c2)c1 (10 µM), the SARS-CoV-2 infection rate is reported as 97% (inactive).
CC(C)[C@H](CO)Nc1nc(Nc2cccc(Cl)c2)c2ncn(C(C)C)c2n1 [purvalanol-A] (0.833333 µM) was tested, and the SARS-CoV-2 infection rate was 109% (inactive).
With CC[C@]1(O)C[C@H]2CN(CCc3c([nH]c4ccccc34)[C@@](C(=O)OC)(c3cc4c(cc3OC)N(C=O)[C@H]3[C@@](O)(C(=O)OC)[C@H](OC(C)=O)[C@]5(CC)C=CCN6CC[C@]43[C@@H]65)C2)C1 [Vincristine (sulfate)] (10 µM) the SARS-CoV-2 infection rate was 101% (inactive).
COC[C@H](C)Oc1cc(O[C@@H](C)Cc2ccccc2)cc(C(=O)Nc2ccc(C(=O)O)cn2)c1 (10 µM) was tested, and the SARS-CoV-2 infection rate was 100% (inactive).
